We go through five molecules from paper PMC5540273 (PLoS ONE, 2017).

Molecules are shown by their SMILES.

What all share (details): concentration: 1 μM, replicates: in singlicate; n = 1
For test [1], the system named is GRK4.
The subject of test [2] is GRK7.
Test [3] deals with GSK3A.
Test [4] has as its system GSK3B.
The test system of test [5] is T1, HASPIN.
T1 construct: gene GSG2

The subject of test [6] is HCK.
Test [7] deals with HIPK1.
Test [8] concerns HIPK2.
In test [9] the test system is HIPK3.
Test [10] deals with HIPK4.
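Further: KINOMEscan kinase panel screen.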

`N#Cc1c(N2CCOCC2)sc(-c2ccn[nH]2)c1-c1ccc(Cl)cc1`: the “%Inh” value was 0% in test [1]; 26% in test [2]; 0% in test [3]; 0% in [4]; 6% in test [5]; 28% in [6]. In addition, the “%Inh” value in [7] was 26%; in test [8], 16%; in test [9] it was 28%; in test [10], 0%.

As for `COc1cc(Nc2nccc(N3CCC(NC(=O)c4cccc(NC(C)=O)c4)C3)n2)cc(OC)c1OC` (centres unmarked) [GSK1379754], the “%Inh” value was found to be 18% in [1]; 0% in test [2]; 0% in test [3]; 0% in test [4]; 30% in test [5]; 0% in [6]. Besides, the “%Inh” value in test [7] is on record as 3%; in test [8], 0%; in test [9], 0%; in test [10] it was 0%.

Regarding `CN1c2ccc(NCc3ccc(F)cc3)cc2-c2c(cnn2C)S1(=O)=O`, the “%Inh” value in [1] is recorded as 0%; in test [2], 0%; in [3], 22%; in test [4] it was 0%; in [5] it was 37%; in test [6], 8%. Further, the “%Inh” value in [7] was found to be 6%; in test [8], 0%; in [9], 0%; in [10], 0%.

Regarding `c1ccc(-c2n[nH]cc2-c2ccnc3ccccc23)nc1` [GW271431], the “%Inh” value in test [1] worked out at 0%; in test [2] it was 23%; in [3], 15%; in test [4] it was 17%; in [5] it was 10%; in test [6], 0%. For the same molecule, the “%Inh” value came to 15% in test [7], 0% in [8], 26% in test [9] and 0% in test [10].

With `NCC(NC(=O)c1cc(-c2cn[nH]c2)c(-c2ccnc3[nH]ccc23)s1)c1ccccc1.O=C(O)C(F)(F)F.O=C(O)C(F)(F)F` (centres unmarked) [GSK1325775], the “%Inh” value in test [1] was determined as 64%; in [2], 51%; in [3], 38%; in test [4] it was 48%; in [5], 84%; in test [6], 0%. The “%Inh” value is reported as 88% in [7], 96.7% in test [8], 98.4% in [9] and 94.8% in test [10].
